Reference: PubChem BioAssay (EPA / NIEHS)
Results filed as inconclusive are left out. Where a structure was tested more than once in an assay, its records may differ in their call. Active and inactive are the calls of the source. The calls were made as follows: active = hit-call score of the fitted dose curve at least 0.9, where 1 is the maximum; inconclusive = response in the unintended direction; inactive = score below 0.9.

The compounds below were run against Glucocorticoid receptor (Homo sapiens) (UniProt P04150) (assay: ATG_GR_TRANS: Attagene TRANS-FACTORIAL HepG2 Assay for human Glucocorticoid Receptor (GR) (AID 2282978;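 also: activators score as hits since higher reporter transcript over DMSO is fitted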)). Details: HepG2 Attagene TRANS GR reporter, mRNA transcription.
Chain of Glucocorticoid receptor (Homo sapiens) (P04150 whole entry, looked up): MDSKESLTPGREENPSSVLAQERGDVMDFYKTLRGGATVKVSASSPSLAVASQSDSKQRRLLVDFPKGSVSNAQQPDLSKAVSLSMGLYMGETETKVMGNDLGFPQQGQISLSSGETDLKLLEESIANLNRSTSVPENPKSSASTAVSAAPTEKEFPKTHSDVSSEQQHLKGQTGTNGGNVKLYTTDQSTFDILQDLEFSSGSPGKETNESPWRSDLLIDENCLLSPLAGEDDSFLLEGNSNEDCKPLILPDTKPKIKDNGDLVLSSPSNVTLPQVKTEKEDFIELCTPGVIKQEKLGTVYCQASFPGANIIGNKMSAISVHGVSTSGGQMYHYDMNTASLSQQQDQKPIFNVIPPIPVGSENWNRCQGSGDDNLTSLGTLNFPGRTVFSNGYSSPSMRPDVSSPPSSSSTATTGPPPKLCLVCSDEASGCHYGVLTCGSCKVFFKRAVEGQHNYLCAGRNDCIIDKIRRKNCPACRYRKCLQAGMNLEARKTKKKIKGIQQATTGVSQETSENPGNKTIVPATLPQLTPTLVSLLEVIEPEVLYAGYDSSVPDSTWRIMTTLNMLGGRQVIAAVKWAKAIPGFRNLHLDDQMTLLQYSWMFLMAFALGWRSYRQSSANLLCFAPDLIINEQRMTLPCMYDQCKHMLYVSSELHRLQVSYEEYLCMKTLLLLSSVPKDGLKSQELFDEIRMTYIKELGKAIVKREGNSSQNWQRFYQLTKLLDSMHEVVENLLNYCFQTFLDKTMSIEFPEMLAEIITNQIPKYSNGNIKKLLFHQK
Protocol: ATG_TRANS is a cell-based, multiplexed-readout assay that uses HepG2, a human liver cell line, with measurements taken at 24 hours after chemical dosing in a 24-well plate.ATG_GR_TRANS is one of 30 assay component(s) measured or calculated from the ATG_TRANS assay. It is designed to make measurements of mRNA induction, a form of inducible reporter, as detected with fluorescence intensity signals by Reverse transcription polymerase chain reaction (RT-PCR) and Capillary electrophoresis technology.Data from the assay component ATG_GR_TRANS was analyzed into 1 assay endpoint. This assay endpoint, ATG_GR_TRANS, was analyzed in the positive analysis fitting direction relative to DMSO as the negative control and baseline of activity. Using a type of inducible reporter, measures of mRNA for gain-of-signal activity can be used to understand the reporter gene at the transcription factor-level as they relate to the gene NR3C1. Furthermore, this assay endpoint can be referred to as a primary readout, because this assay has produced multiple assay endpoints where this one serves a reporter gene function. To generalize the intended target to other relatable targets, this assay endpoint is annotated to the nuclear receptor intended target family, where the subfamily is steroidal.
Human liver HepG2 cells are transiently transfected with multiple reporter transcription units (MRTUs) in 6-well plates using FuGene 6 reagent (Roche; 3 ml FuGene/1 mg DNA). The MRTU constructs are regulated by a cis-regulating element (promoter). […] A major difference between the CIS and TRANS system is that in CIS activities of endogenous TFs are measured, whereas the TRANS assay evaluates changes in activities of exogenous, chimeric NR-Gal4 proteins. […] At the end of 24 hour incubation, total RNA was isolated using TriZol reagent (Invitrogen). The isolated RNA is then reverse-transcribed using oligo(dT) primer and Mo-MLV reverse transcriptase (Invitrogen) with DNAse I (Ambion) treatment for 30 min. The one-tenth of the produced cDNA was amplified by PCR using Taq DNA polymerase (Invitrogen) and two reporter sequence-specific primers. The PCR products were fluorescently labeled by primer extension with 6-arboxyfluorescein (6-FAM) 5'-labeled reporter sequence-specific primer (2 min at 95 C, 20 s at 68 C and 10 min at 72 C) and these products were digested with 5U of HpaI (New England Biolabs) for 2h at 37 C. The fragments were purified using Qiaquick PCR columns (Qiagen), analyzed on an ABI 3130xL genetic analyzer (Applied Biosystems) with peak positions identified by using a set of X-rhodamine (ROX)-labeled MapMarker1000 molecular weight standards (BioVentures). The raw capillary electrophoresis data was processed using Attagraph software (Attagene).

Compound	outcome	AC50
CC(=O)Nc1ccc(S(N)(=O)=O)cc1	inactive	
O=C(O)CCC(F)(F)C(F)(F)C(F)(F)C(F)(F)C(F)(F)F	inactive	
c1cc2cccc3c4cccc5cccc(c(c1)c23)c54	inactive	
O=C(NCc1ncc(C(F)(F)F)cc1Cl)c1c(Cl)cccc1Cl	inactive	
NS(=O)(=O)O	inactive	
CCc1cccc(CC)c1NC(=O)C(=O)O	inactive	
Nc1cc(Cl)c(-c2cc(Cl)c(N)cc2Cl)cc1Cl	inactive	
CN(CCO)S(=O)(=O)C(F)(F)C(F)(F)C(F)(F)C(F)(F)C(F)(F)C(F)(F)C(F)(F)C(F)(F)F	inactive	
CCC(C)c1nccnc1OC (stereo not given)	inactive	
CCCCCCCCCCCC[N+](C)(C)Cc1ccccc1	inactive	
CC(C)(C)c1ccc(O)c(O)c1	inactive	
CC(C)(C)c1ccc(CCC=O)cc1	inactive	
c1ccc2c(c1)CCC2	inactive	
NC(=NCCCCCCN=C(N)/N=C(\N)Nc1ccc(Cl)cc1)/N=C(\N)Nc1ccc(Cl)cc1	inactive	25.3 µM (active)
CC(C)(O)C(=O)c1ccccc1	inactive	
Cc1cc(C(C)(C)C)c(O)c(C(C)(C)C)c1		100 µM (active)
CC(C)c1c(C(=O)Nc2ccccc2)c(-c2ccccc2)c(-c2ccc(F)cc2)n1CC[C@@H](O)C[C@@H](O)CC(=O)O	inactive	
CCOC(=O)CN[C@@H](C(=O)N1CC[C@H]1C(=O)NCc1ccc(/C(N)=N/O)cc1)C1CCCCC1	inactive	
CCCC=O	inactive	
O=C(O)C(F)(F)OC(F)(F)C(F)(F)OC(F)(F)C(F)(F)OC(F)(F)C(F)(F)C(F)(F)C(F)(F)F	inactive	

Compound	outcome	AC50
CC1CNCC(C)O1 (stereo not given)	inactive	
O=C1C=CC(=O)N1c1cccc(N2C(=O)C=CC2=O)c1	inactive	
FCOC(C(F)(F)F)C(F)(F)F	inactive	
CCC(C)c1ccccc1O (stereo not given)	inactive	
CN(C)CCOC(c1ccccc1)c1ccccc1	inactive	
CCN(CCC#N)c1ccccc1	inactive	
COC1=CC(=O)C[C@@H](C)[C@]12Oc1c(Cl)c(OC)cc(OC)c1C2=O	inactive	
Cc1ccc(N=Nc2c(O)ccc3ccccc23)c(C)c1	inactive	
N=C(N)c1ccc(OCCCCCOc2ccc(C(=N)N)cc2)cc1	inactive	
CS(=O)(=O)c1ccc([C@@H](CC2CCCC2)C(=O)Nc2cnccn2)cc1Cl	inactive	
Oc1ccc(Cc2ccccc2O)cc1	inactive	
COC(O)c1ccccc1 (stereo not given)	inactive	
Oc1cc2ccccc2cc1O	inactive	
O=C(CC(=O)C(F)(F)C(F)(F)C(F)(F)F)c1cccs1	inactive	
CC1CCC(CO)CC1 (stereo not given)	inactive	
Cc1[nH]nc2c1N=C(c1ccccc1Cl)c1cc([N+](=O)[O-])ccc1N2	inactive	
C=COC(=O)C(C)(C)CCCCCC	inactive	
CCCCCCc1ccc(N)cc1	inactive	
CC=O	inactive	
